IMPase cell inh – cell-permeable inhibitors of inositol monophosphatase (IMPase); inhibition (IP1 accumulation), % at 46.1 µM; 120,000 tested, under 10 active; P97697; CHO-M1 cells, IP1 accumulation, HTRF TR-FRET ratio; active means well fitted curve in the direction sought with a large enough effect in the signal ratio, not every such curve was filed as active; inconclusive means small, poorly fitted or top-dose-only effect, or a change in a side signal; inactive means no such curve, though single readings can be large or run the other way; the % refers to the signal ratio;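 further: cells stimulated with carbachol in lithium chloride buffer; plate controls were DMSO basal wells for no effect and reference inhibitor wells for full effect; higher means more IMPase inhibition seen as more IP1 and lower FRET ratio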
Target sequence (P97697 whole entry, looked up): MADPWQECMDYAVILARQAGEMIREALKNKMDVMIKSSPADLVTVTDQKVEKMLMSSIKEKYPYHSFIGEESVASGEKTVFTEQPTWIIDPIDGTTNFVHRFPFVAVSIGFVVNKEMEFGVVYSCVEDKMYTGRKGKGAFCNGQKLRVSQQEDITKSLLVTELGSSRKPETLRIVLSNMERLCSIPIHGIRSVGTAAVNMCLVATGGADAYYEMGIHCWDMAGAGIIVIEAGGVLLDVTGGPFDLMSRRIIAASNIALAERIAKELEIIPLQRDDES
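CHO-M1 cells (CHO stably expressing M1 receptor), compound up to 46 uM final, stimulated with carbachol (50 uM as added) in buffer with 50mM LiCl, pH 7.4, 30 min at 37C. Cytosolic IP1 read by TR-FRET; AC50 from Hill fits.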
HPGD inh – blocks human HPGD enzyme activity | P15428 | purified HPGD, NADH fluorescence kinetic, PGE2 substrate | Potency, µM, inactives show at the top dose activity change, negative = inhibition, most hits filed as inhibitors | hit rate 4.3% among 150,000 | AID 894; further: potency means the concentration at half of the fitted maximal effect
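NADH formation kinetics: reaction with 30 uM PGE2 and 1 mM NAD+ (final), 20 nM enzyme, Tris-HCl pH 8 with Tween 20, after 15 min compound preincubation at room temperature. Fluorescence change, last versus first of five reads.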
IMPase Li inh – membrane-permeable IMPase blocker, potentiated with lithium | CHO-M1 cells, IP1 TR-FRET (IP-One), carbachol + lithium | Potency, µM (series often up to 59.4 µM), inactives show at the highest dose activity, negative = IMPase inhibition, hits mostly inhibitors | hit rate 0.35% among 210,000 | AID 1457; active means well fitted curve in the direction sought with a large enough effect; inconclusive means small, poorly fitted or top-dose-only effect, or another doubt; inactive means no such curve, though single readings can be large; an effect the other way counts as inactive or inconclusive;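 further: IP1 builds up when IMPase is blocked and the TR-FRET signal falls; potency means the concentration at half of the fitted maximal effect; plate controls were basal vehicle for no effect and high inhibitor control for full effect; nearly all actives have a fitted effect of over 50% in size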
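CHO-M1, 2000 cells/well, 16–30 h culture; cpd + low Li+, 30 min 37C; lysis with d2-IP1/Eu-anti-IP1 Ab, 10 min RT; TR-FRET 665/620 ratio and 620 channel; AC50 via Hill.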
PNC inhibitor – blocks assembly of the perinucleolar compartment; PC3M PTB-GFP, PNC prevalence imaging, 16 h; stronger effect = lower value; activity change (PNC), negative = inhibition, % at 10 µM; hit rate 3.1% among 140,000;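 active means readout at or below -70, meaning at least 70% loss of cells showing the perinucleolar compartment, a nuclear body marking cancer cells; inconclusive means readout between -30 and a set limit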;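 further: plate controls were DMSO wells for no effect and camptothecin positive control wells for full effect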
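Read-out is percentage of cells bearing a perinucleolar compartment, from automated 20x imaging of fixed, Hoechst-stained PC3M PTB-GFP cells. Cells were seeded 4 h, then exposed 16 h to compound (23 nl of library stock) in duplicate plates.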
ALDH1A1 inh – blocks purified human ALDH1A1 activity | P00352 | Purified ALDH1A1, NADH fluorescence, propionaldehyde substrate | Potency, µM (highest dose often 75.3 µM), without a hit: at the top dose activity, negative = inhibition, actives largely listed as inhibitors | hit rate 7.3% among 220,000 | AID 1030;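 further: potency means the concentration at half of the fitted maximal effect; plate controls were no enzyme wells and a reference inhibitor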
Target sequence (P00352 whole entry, looked up): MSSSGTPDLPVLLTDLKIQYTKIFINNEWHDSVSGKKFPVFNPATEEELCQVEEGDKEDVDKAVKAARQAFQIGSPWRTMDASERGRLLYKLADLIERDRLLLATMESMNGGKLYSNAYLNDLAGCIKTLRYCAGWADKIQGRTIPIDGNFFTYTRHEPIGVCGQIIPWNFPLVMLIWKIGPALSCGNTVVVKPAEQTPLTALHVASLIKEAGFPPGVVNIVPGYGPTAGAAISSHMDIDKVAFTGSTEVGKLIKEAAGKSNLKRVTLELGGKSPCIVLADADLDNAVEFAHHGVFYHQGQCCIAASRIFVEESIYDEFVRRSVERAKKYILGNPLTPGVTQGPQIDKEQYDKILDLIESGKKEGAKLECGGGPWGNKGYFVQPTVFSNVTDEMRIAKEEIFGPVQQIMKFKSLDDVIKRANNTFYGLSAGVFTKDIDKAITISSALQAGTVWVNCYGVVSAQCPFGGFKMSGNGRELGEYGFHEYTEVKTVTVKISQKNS
NPSR antagonist – antagonists of human neuropeptide S receptor cAMP signaling; Q6W5P4; CHO-NPSR cells, cAMP TR-FRET, antagonist mode; Potency, µM (highest dose often 38.3 µM), inactives show top-dose activity change, negative = inhibition, actives largely listed as inhibitors; hit rate 1% among 220,000; AID 1461; active means well fitted curve in the direction sought with a large enough effect; inconclusive means small, poorly fitted or top-dose-only effect, or another doubt; inactive means no such curve, though single readings can be large; an effect the other way counts as inactive or inconclusive; further: potency means the concentration at half of the fitted maximal effect; nearly all actives have a fitted effect of over 50% in size
Active calls of the source: *; ? = inconclusive; . = no result shown; [ ] = remark or other dose. An excerpt weighted towards active compounds, which were near 11% of everything screened. Unless noted, the call rests on the fitted dose curve; in most records, active means well fitted inhibition curve with a large enough effect (not every such curve was filed as active); inconclusive means small, poorly fitted or top-dose-only effect, or another doubt; inactive means no such curve, though single readings can be large or run the other way. Unless noted, on the % scale 0 is the no-effect control and ±100 the full control effect.

SMILES | IMPase cell inh | HPGD inh | IMPase Li inh | PNC inhibitor | ALDH1A1 inh | NPSR antagonist
O=C1CCCC2=C1C(c1ccc(O)c(O)c1)c1c(ccc3ncccc13)N2 (configuration not stated) | . | . | 14% | . | ? | 1%
CCOC(=O)c1cccc(NC(=O)CCS(=O)(=O)c2ccc(Br)s2)c1 | 3 | 10% | ? | ? | 11% | -13%[46.1 µM]
O=C(CCNC(=O)Cn1cnc2ccccc2c1=O)NCCC1=CCCCC1 | 2 | -7% | 23%[38.3 µM] | -19 | ? | 3%[46.1 µM]
Cc1cc(CN(C)C(=O)CC2C(=O)NCCN2Cc2c(F)cccc2Cl)n[nH]1 (configuration not stated) | . | . | 17% | . | 16µM* | -25%
CCN(CC)S(=O)(=O)c1ccc(O)c(C(=O)OCC(=O)N(C)Cc2ccccc2)c1 | 2 | -20% | 3%[38.3 µM] | 12 | ? | -11%[46.1 µM]
Nc1cc(C(=O)O)ccc1N1CCCCC1 | 8 | -26% | 1% | -100* | 3% | 6%[46.1 µM]
CC(=O)Nc1ccc(S(=O)(=O)Oc2cccc(/C=N/N=C3/NC(=O)C(CC(=O)O)S3)c2)cc1 (configuration not stated) | . | . | -5% | . | 7.5µM* | 17%
CC(C)(C)OC(=O)NCCc1nnc(SCc2ccccc2Cl)o1 | -9 | -8% | 9%[38.3 µM] | 7 | -2% | -15%[46.1 µM]
CCN1C(=O)C(CC(=O)Nc2ccc(OC)cc2)N(CCc2ccc(F)cc2)C1=S (configuration not stated) | . | . | 5% | . | 14µM* | -48%
CCCCCCCCCCn1ccc(=N)cc1 | . | . | . | . | . | 7.9µM*
COc1ccc2[nH]c(=O)c(CN(Cc3ccccc3)C(=S)NCC3CCCO3)cc2c1 (configuration not stated) | . | . | 5% | . | ? | 13%
Brc1ccc2nc(N3CCN(c4ccccc4)CC3)sc2c1 | . | . | 13% | . | 6% | 11%
O=C1C2C3CCCC3=C3CCCC3C2C(=O)N1c1ccc(F)cc1 (configuration not stated) | 14 | -5% | 17%[38.3 µM] | 16 | 1% | -20%[46.1 µM]
Cc1cc(C)c2nc(N3CCN(C)CC3)c(C#N)cc2c1 | -20 | ? | 28µM* | ? | ? | -15%[46.1 µM]
O=C(O)CCc1ccc(-c2cccs2)n1CCC(=O)O | -6 | ? | -16%[38.3 µM] | 13 | ? | -23%[46.1 µM]
Cc1ccc(-c2csc3ncnc(Sc4nnc(CN5CCCCCC5=O)o4)c23)cc1 | 11 | -27% | 15%[38.3 µM] | ? | 7.9µM* | ?
Cc1ccc(C)n1-c1sc2c(c1C(=O)O)CCCC2 | . | -21% | 1% | 24 | 28µM* | 2%
CC(C1CC2CCC1C2)n1c(-c2ccco2)n[nH]c1=S (configuration not stated) | . | . | -4% | . | 14µM* | -27%
COc1ccc(CCNC(=O)C2CCC(CNS(=O)(=O)c3ccccc3)CC2)cc1OC (configuration not stated) | . | . | -1% | . | 0.63µM* | 0%
Clc1cccc(Cl)c1CSc1nnc(CN2CCOCC2)n1-c1ccccc1 | 6 | -6% | -4%[38.3 µM] | 12 | -7% | -17%[46.1 µM]
O=C(N/N=C\c1cn(-c2ccccc2)nc1-c1ccccc1)c1ccc(Br)o1 | 18 | ? | 14%[38.3 µM] | -19 | ? | -29%[46.1 µM]
COc1ccc(-c2c(C)n([O-])c3c([n+]2=O)CCCC3)c(OC)c1 | -2 | -4% | 11%[38.3 µM] | 0 | 5% | -1%[46.1 µM]
CCN(CC)S(=O)(=O)c1cc(NC(=O)c2n[nH]c(=O)c3ccccc23)ccc1C | . | . | 1% | . | 15% | -21%
COc1ccc(C(C)=O)cc1COC(=O)c1cnc(C)cn1 | 4 | -8% | 15%[38.3 µM] | 14 | -5% | -15%[46.1 µM]
CCCN1C(=O)/C(=C\c2nc3ccccc3c(=O)[nH]2)c2ccccc21 | . | . | 35% | . | 4.5µM* | 19%
SMILES | IMPase cell inh | HPGD inh | IMPase Li inh | PNC inhibitor | ALDH1A1 inh | NPSR antagonist
Fc1cccc(C[n+]2csc3ccccc32)c1 | 12 | 4µM* | 21%[38.3 µM] | 32 | 0.35µM* | -20%[46.1 µM]
COc1ccc(C(=O)c2sc3nc(-c4ccc(C)cc4)cc(C(F)(F)F)c3c2N)cc1 | -3 | . | . | . | . | .
COc1ccc(S(=O)(=O)N(C)C)cc1NCC(=O)Nc1ccc(Br)cc1F | . | -14% | 15% | 0 | 11µM* | -4%
CCN=C1SC(C(=O)Nc2cccc(C)c2)CC(=O)N1CC (configuration not stated) | 5 | -4% | 19%[38.3 µM] | -23 | -3% | -9%[46.1 µM]
Nc1sc(-c2ccccc2)c(Cc2ccccc2)c1C(=O)O | . | . | -2% | . | 10µM* | -5%
CCN(CC)C(=O)C1CCN(Cc2ccc(Br)cc2)CC1 | 7 | -1% | 9%[38.3 µM] | 12 | ? | -14%[46.1 µM]
CCCn1c(SCC(=O)Nc2nonc2C)nnc1-c1ccoc1C | -2 | -4% | 23%[38.3 µM] | 6 | 0% | -8%[46.1 µM]
O=C(NCCC1=CCCCC1)c1ccc(Cl)c(S(=O)(=O)N2CCOCC2)c1 | 13 | 1% | 0%[38.3 µM] | -19 | 13µM* | -7%[46.1 µM]
CCc1nnc(NC(=O)c2ccc(S(=O)(=O)N3CCc4ccccc4C3)cc2)s1 | 0 | -13% | -5% | -85* | 3% | -7%
Fc1ccc(CN2CCCCCCC2)cc1F | 1 | -6% | 35%[38.3 µM] | ? | 18µM* | -15%[46.1 µM]
CCC(=O)Nc1ccc(F)c(Cl)c1 | -4 | 1% | 21%[38.3 µM] | -106* | 4% | 9%[46.1 µM]
CCOC(=O)Nc1ccc(S(=O)(=O)Nc2cc(C)nc(C)n2)cc1 | 0 | -3% | 2%[38.3 µM] | 13 | -2% | -3%[46.1 µM]
Nc1n[nH]c(=S)n1-c1ccc(Cl)cc1 | . | . | . | . | 1.6µM* | -8%
COCCCN1C(=O)c2ccc(C(=O)Nc3cccc(OC)c3)cc2C1=O | 2 | -13% | -15%[38.3 µM] | 31 | 1.6µM* | -27%[46.1 µM]
CCOC(=O)CNC(=S)n1cnc(N)n1 | . | . | -3% | . | 32µM* | 11%
CCCCN(CC)c1ncnc2c1sc1nc(N3CCOCC3)c3c(c12)CCCC3 | -13 | . | . | . | . | .
[O-][n+]1onc2c1C(N1CCOCC1)CCC2N1CCOCC1 (configuration not stated) | -6 | -5% | 11%[38.3 µM] | ? | 13% | -6%[46.1 µM]
O=C(CN1CCCC1)Nc1ccc(NC(=O)Nc2ccccc2)cc1 | 8 | -2% | -3%[38.3 µM] | -20 | 7% | -3%[46.1 µM]
COCCNc1nc(SCC(=O)N2CCN(c3ccccc3OC)CC2)nc2ccccc12 | 3 | 5% | 10%[38.3 µM] | -20 | -5% | -4%[46.1 µM]
O=C(COC(=O)C1Cc2ccccc2CN1C(=O)c1ccccc1Cl)Nc1ccc(N2CCOCC2)cc1 (configuration not stated) | . | -6% | 10% | 1 | 5% | -10%
COc1ccccc1OCC(=O)NCCCn1ccnc1 | . | . | 12% | . | -17% | -15%
CCCCN(CCCC)S(=O)(=O)c1ccc(SCC(=O)OCC)c([N+](=O)[O-])c1 | -5 | -17% | 7%[38.3 µM] | -87* | ? | -24%[46.1 µM]
COc1cccc(N2CCN(Cc3nc(N)nc(Nc4ccccc4OC)n3)CC2)c1 | 10 | -15% | 32%[38.3 µM] | 13 | ? | -8%[46.1 µM]
O=C(COC(=O)/C=C/C(=O)OCC(=O)NC12CC3CC(CC(C3)C1)C2)NC12CC3CC(CC(C3)C1)C2 | 9 | -18% | 26% | 7 | 4µM* | -33%
CCCCCOC(=O)C1=C(C)Nc2nnnn2C1c1ccccc1Cl (configuration not stated) | 5 | -6% | 42%[38.3 µM] | -13 | 2µM* | ?
